JMJD2A Tudor – qHTS Assay for Inhibitors of JMJD2A-Tudor Domain; Lysine-specific demethylase 4A (Homo sapiens), O75164; AlphaScreen JMJD2A-Tudor / H3K4me3 peptide binding; Potency, µM (top dose mostly 114 µM), most hits filed as inhibitors; 390,000 tested, 4.4% active; AID 504339, 2011; further: nearly all actives have a fitted effect of over 50% in size
L3MBTL1 inh – qHTS Assay for the Inhibitors of L3MBTL1; Lethal(3)malignant brain tumor-like protein 1 (Homo sapiens), Q9Y468; AlphaScreen L3MBTL1–H3K9me1 peptide binding; Potency, µM (top dose mostly 57.1 µM), actives largely listed as inhibitors; 230,000 tested, 0.66% active; AID 485360, 2010; further: nearly all actives have a fitted effect of over 60% in size
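AlphaScreen proximity signal between nickel-chelate acceptor and streptavidin donor beads (final 10 ug/mL) reports binding of 50 nM L3MBTL1 to 75 nM biotin-H3 K9me1 peptide; complex incubated with compounds 30 min at room temperature; cefsulodin titration as control.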
G9a block – qHTS Assay for Inhibitors of Histone Lysine Methyltransferase G9a. 350,000 tested, 8.8% active. Potency, µM (doses to about 102 µM), most hits filed as inhibitors. G9a H3K9 monomethylation, AlphaScreen, 2 h. AID 504332, 2011; further: nearly all actives have a fitted effect of over 75% in size
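G9a (20 nM) was preincubated 15 min with compound, then reacted 2 h at room temperature with 500 nM biotin-H3K9 peptide and 20 µM SAM. Monomethyl-H3K9 detected by AlphaScreen using anti-H3K9me1 antibody.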
BAZ2B inh – qHTS Assay for Inhibitors of BAZ2B; AlphaScreen BAZ2B-H3K14Ac peptide displacement; Potency, µM (doses to about 114 µM), usual class: inhibitors; 360,000 tested, 4.4% active; Bromodomain adjacent to zinc finger domain protein 2B (Homo sapiens), Q9UIF8; further: nearly all actives have a fitted effect of over 60% in size
Target sequence (Q9UIF8 whole entry, looked up, the tested form may be a part): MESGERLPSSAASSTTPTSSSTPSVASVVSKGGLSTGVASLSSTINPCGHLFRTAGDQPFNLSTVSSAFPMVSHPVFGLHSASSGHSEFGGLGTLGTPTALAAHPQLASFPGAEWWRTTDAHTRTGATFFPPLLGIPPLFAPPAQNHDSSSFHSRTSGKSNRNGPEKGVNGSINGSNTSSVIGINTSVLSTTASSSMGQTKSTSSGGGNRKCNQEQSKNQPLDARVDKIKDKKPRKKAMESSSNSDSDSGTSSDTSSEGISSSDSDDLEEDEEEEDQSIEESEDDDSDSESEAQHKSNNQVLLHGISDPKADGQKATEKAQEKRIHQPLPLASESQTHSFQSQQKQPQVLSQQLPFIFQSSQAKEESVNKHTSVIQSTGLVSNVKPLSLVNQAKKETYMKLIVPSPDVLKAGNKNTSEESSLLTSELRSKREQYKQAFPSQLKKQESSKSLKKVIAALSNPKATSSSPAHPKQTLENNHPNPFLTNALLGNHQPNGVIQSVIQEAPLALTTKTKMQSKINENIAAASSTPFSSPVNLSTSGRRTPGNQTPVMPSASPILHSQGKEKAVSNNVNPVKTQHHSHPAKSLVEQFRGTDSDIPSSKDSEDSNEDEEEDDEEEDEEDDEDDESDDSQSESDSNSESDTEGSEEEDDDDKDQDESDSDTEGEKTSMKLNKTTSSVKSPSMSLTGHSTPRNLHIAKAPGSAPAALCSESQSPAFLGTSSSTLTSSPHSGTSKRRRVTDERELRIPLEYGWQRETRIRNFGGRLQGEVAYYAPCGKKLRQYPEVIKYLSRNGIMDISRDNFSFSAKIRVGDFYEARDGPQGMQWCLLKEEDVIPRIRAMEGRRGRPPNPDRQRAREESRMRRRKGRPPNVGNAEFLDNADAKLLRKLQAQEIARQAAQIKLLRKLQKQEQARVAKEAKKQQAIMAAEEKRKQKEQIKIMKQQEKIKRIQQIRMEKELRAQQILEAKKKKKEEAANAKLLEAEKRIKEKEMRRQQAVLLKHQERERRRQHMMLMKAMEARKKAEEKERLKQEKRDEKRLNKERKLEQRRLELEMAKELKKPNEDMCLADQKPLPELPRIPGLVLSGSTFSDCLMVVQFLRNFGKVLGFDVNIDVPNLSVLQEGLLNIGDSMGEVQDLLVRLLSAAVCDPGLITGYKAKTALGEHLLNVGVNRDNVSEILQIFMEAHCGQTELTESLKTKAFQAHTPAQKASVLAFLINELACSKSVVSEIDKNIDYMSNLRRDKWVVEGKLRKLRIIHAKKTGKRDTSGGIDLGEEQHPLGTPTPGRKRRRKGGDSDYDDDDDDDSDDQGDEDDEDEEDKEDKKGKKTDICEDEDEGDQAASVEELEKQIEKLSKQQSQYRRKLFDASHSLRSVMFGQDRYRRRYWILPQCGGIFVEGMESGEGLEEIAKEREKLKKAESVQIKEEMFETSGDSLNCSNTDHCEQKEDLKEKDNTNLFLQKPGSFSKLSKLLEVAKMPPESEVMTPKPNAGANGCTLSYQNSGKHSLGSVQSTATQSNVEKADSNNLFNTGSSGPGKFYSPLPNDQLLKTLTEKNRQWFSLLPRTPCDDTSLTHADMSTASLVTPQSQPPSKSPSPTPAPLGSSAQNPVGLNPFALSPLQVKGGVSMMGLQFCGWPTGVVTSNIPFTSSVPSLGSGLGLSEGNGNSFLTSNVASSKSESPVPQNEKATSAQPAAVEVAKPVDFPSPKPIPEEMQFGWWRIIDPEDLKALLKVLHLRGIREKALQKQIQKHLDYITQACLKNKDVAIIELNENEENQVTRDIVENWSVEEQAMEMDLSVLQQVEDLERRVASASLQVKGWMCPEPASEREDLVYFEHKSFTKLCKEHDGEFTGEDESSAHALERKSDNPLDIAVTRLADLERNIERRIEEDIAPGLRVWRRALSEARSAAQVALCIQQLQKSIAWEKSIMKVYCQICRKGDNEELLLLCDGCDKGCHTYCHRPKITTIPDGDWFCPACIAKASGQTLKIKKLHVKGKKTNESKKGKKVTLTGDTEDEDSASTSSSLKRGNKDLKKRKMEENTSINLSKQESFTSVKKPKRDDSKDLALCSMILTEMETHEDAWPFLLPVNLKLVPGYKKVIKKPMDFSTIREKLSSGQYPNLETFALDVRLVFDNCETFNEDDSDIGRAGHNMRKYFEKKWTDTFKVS
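AlphaScreen luminescence quantifies BAZ2B engagement of H3K14Ac peptide; the protein and biotinylated peptide are both at 50 nM final, buffer PBS pH 7.4 with 0.01% Tween-20, all steps at room temperature.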
HP1b chromo inh – HTS for Inhibitors of HP1-beta Chromodomain Interactions with Methylated Histone Tails | Chromobox protein homolog 1 (Homo sapiens), P83916 | AlphaScreen HP1-beta / biotin-H3K9me3 peptide binding | Potency, µM (highest dose often 114 µM), most hits filed as inhibitors | 390,000 tested, 0.56% active | AID 540317, 2011; further: nearly all actives have a fitted effect of over 70% in size
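AlphaScreen: HP1-beta (50 nM) preformed 30 min with biotin-H3(1-18)K9me3 peptide (50 nM) in PBS pH 7.4, 0.01% Tween-20. Compound added for 30 min at RT, then streptavidin donor/nickel chelate acceptor beads (10 ug/mL) for 30 min.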
Numbers stand for hits; i = inactive; ? = inconclusive; nt = no result given; [ ] = another dose, or the depositor's remark. Compounds with a hit are over-represented: about 11% of the library has one in this group of screens. The call rests on the fitted dose curve; in most records, active means well fitted inhibition curve with a large enough effect; inconclusive means small, poorly fitted or top-dose-only effect; inactive means no such curve, though single readings can be large or run the other way.

SMILES | JMJD2A Tudor | L3MBTL1 inh | G9a block | BAZ2B inh | HP1b chromo inh
O=C(c1cc2cc3ccc(Cl)cc3nc2o1)N1CCN(c2cccc(Cl)c2)CC1 | i | nt | i | nt | i
C=CCc1ccccc1OCC(O)CN1CCN(c2ccccc2)CC1 (configuration not stated) | ? | nt | ? | 50µM | i
COC(=O)C1=C(C)NC(=O)/C1=C\c1cc(C)n(-c2cccc(C)c2)c1C | 44.7µM | nt | i[12.7 µM] | 39.8µM | 20µM
COc1ccc(/C=C2\SC(=S)N(CCC(=O)Nc3cccc(C(=O)O)c3)C2=O)cc1 | ? | i | nt | ? | i
CN(Cc1ccccc1)c1nc2c(S(=O)(=O)c3ccccc3)nnn2c2ccsc12 | i | nt | i | i | i
CCN(CC(=O)Nc1c(F)cccc1F)C(=O)COc1cccc2c1OC(C)(C)C2 | i | i | i[0.501 µM] | i | i
COc1cc(OC)cc(-c2nnc(NC(=O)c3ccc4c(c3)OCCO4)o2)c1 | i | nt | i | i | i
CCc1cc(=O)oc2c(C)c(O)c(CN3CCCCC3)cc12 | 79.4µM | i | i | i | i
Cc1cccnc1NC(=O)CNC(=O)c1cccs1 | i | i | i[0.501 µM] | i | i
Cc1ccccc1-c1nc(CS(=O)CC(=O)NCc2ccccc2)c(C)o1 (configuration not stated) | i | nt | 50µM | i | i
O=C(CN1C(=O)NC2(CCCc3ccccc32)C1=O)Nc1cc(F)ccc1F (configuration not stated) | i | i | i | i | i
CCc1ccc(NC(=O)c2ccc(F)c(S(=O)(=O)N3CCN(c4cc(C)ccc4C)CC3)c2)cc1 | i | nt | i | i | i
COc1cc2c(cc1OC)C(C)N(C(=O)Cn1ncc3c1-c1ccccc1OC3)CC2 (configuration not stated) | i | i | 79.4µM | i | i
C=CCn1c(SCC(=O)c2ccc(Br)cc2)nnc1C(CC(C)C)NC(=O)c1cccs1 (configuration not stated) | i | nt | 50µM | i | i
CC(C)c1ccc2[nH]c(O)c(N=NC(=O)c3cccc(S(=O)(=O)Nc4ccccc4Cl)c3)c2c1 | i | i | i | i | i
COC(=O)CCCSc1nccn1-c1ccccc1 | i | i | 45µM | ? | i
FC(F)(F)c1cnc(C(c2ccccn2)c2ncn[nH]2)c(Cl)c1 (configuration not stated) | 16µM | 8.9µM | i | 2.5µM | i
CCOCCCNC(=O)c1cc2c(=O)n(C)c3ccccc3c2n1C | i | nt | 10µM | i | i
CCOC(=O)c1c(NC(C)=O)c2c3c(sc2n1Cc1cccc(Cl)c1)CCCC3 | i | nt | i | i | i
N#Cc1ccc(C(=O)NCc2ccc3c(c2)CCN3C(=O)c2ccc(F)cc2)cc1 | i | nt | i | i | i
COc1cc(C(=O)NNC(=S)NCc2ccco2)cc(OC)c1OC | i | i | 56µM | i | i
O=C1N=C(c2ccccc2)S/C1=C\c1cccs1 | 22.4µM | nt | 1.41µM | ? | i
COc1ccc(-c2nc(CS(=O)CC(=O)NCc3ccccc3OC)c(C)o2)cc1 (configuration not stated) | i | nt | ? | i | i
O=C(c1ccc2c(=O)n(CC3CCCO3)c(=S)[nH]c2c1)N1CCN(C(=O)c2ccco2)CC1 (configuration not stated) | ? | nt | nt | nt | i
COc1ccc(OC)c(NC(=O)CSc2nccn2-c2cc(C)cc(C)c2)c1 | 10µM | nt | 15.8µM | 12.6µM | ?
SMILES | JMJD2A Tudor | L3MBTL1 inh | G9a block | BAZ2B inh | HP1b chromo inh
CC1CCc2c(sc(NC(=O)COc3ccccc3C(C)(C)C)c2C#N)C1 (configuration not stated) | i | nt | 10µM | i | i
CCc1ccc(NC(=O)c2ccc3c(c2)N(Cc2ccc(C)cc2)CCS3)cc1 | i | nt | i | i | i
COc1ccc(N2CCN(C(CNC(=O)c3c(F)cccc3F)c3ccc4c(c3)OCO4)CC2)cc1 (configuration not stated) | 50.1µM | nt | 10µM | ? | i
Cc1cccc(NC(=O)CCNS(=O)(=O)c2ccc3c(c2)CCCC(=O)N3)c1C | i | nt | i | i | i
Cc1ccc(C)c(OCCn2cc(C(=O)c3cccs3)c3ccccc32)c1 | i | nt | i | i | i
COc1ccc(C2C(C#N)=C(N)Oc3cc(C)n(Cc4ccco4)c(=O)c32)cc1 (configuration not stated) | i | nt | 25.1µM | i | i
CC(C)c1ccc(NC2CCCN(C(=O)c3ccsc3)C2)cc1 (configuration not stated) | ? | nt | i | i | i
c1nc(NCCCN2CCOCC2)c2cc(-c3ccc4c(c3)OCO4)ccc2n1 | i | nt | nt | nt | nt
CCN(c1ccc(Cl)cc1)S(=O)(=O)c1nnc(NC(=O)c2ccccc2C)s1 | i | nt | i | i | i
COC(=O)c1c(SCC(=O)Nc2cc(F)ccc2F)[nH]c2ccc(C)cc2c1=O | i | nt | i | i | i
COc1cc(-c2nc3cnccn3c2Nc2ccccc2)ccc1O | i | i | ? | i | i
COc1ccccc1N1CCN(C(=O)c2ccc3c(c2)NC(=O)C(CSCc2ccccc2C)N3)CC1 (configuration not stated) | nt | nt | ? | 50.1µM | nt
CCOC(=O)C1CCN(C(=O)CC(NS(=O)(=O)c2ccc(OC)cc2)C(C)C)CC1 (configuration not stated) | 15.8µM | i | i | i | i
CCOC(=O)c1cccc(NC(=O)c2cn(-c3cccc(OC)c3)c(=O)c3ccccc23)c1 | i | nt | 10µM | i | i
CC(=O)/C(N=Nc1ccc(C(=O)O)cc1[N+](=O)[O-])=C(\C)O | i | nt | ? | 56.2µM | i
CC12CN3CC(C)(CN(C1)C3c1ccc3ccccc3c1O)C2=O (configuration not stated) | ? | i | 1.6µM | i | i
COc1cc(CN2CCc3ccccc3C2)ccc1O | 20µM | i | 14µM | 50µM | ?
COc1cc2ccccc2cc1C(=O)Nc1cccc(-c2nc3cc(C)ccc3o2)c1C | i | nt | i | i | i
CNc1ccccc1C(C)(C)c1cc(-c2cccc([N+](=O)[O-])c2)no1 | ? | ? | 32µM | ? | i
O=C(/C=C/c1ccccc1)Oc1cccc2cccnc12 | i | i | nt | 45µM | i
O=C(c1ccc(NS(=O)(=O)c2cccc([N+](=O)[O-])c2)cc1)N1CCCCCC1 | i | i | i | i | i
CCOC(=O)Cc1cc(=O)n2[nH]c(C)cc2n1 | 16µM | i[11.4 µM] | i | ? | i
CCOC(=O)c1c(NC(=O)CSc2nnc(C)c(=O)[nH]2)sc(C)c1-c1ccc(C)cc1 | i | nt | i[12.7 µM] | i | i
O=C(CNC(=O)c1ccco1)NCC(=O)OCc1ccc(Cl)cc1Cl | i | nt | i | i | i
CCCS(=O)(=O)c1nc(S(=O)(=O)c2ccc(C)cc2)c(NCc2ccc3c(c2)OCO3)s1 | i | i | 39.8µM | i | i
